# Source: PubChem BioAssay (NCATS)
# Active and inactive are the calls of the source. Calls come from the whole dose curve; as a rule, active = well fitted cell-killing curve with a large enough effect; inconclusive = small, poorly fitted or top-dose-only effect, or effect the other way; inactive = flat fitted curve, though single readings scatter.
# Assay: MultiTox-Fluor Cytotoxicity Assay - LYMP1-003 - Dead Cells (AID 961);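 note: cells exposed to compound for 16 h at 37 °C; 0% = DMSO and 100% = tetraoctylammonium bromide; nearly all actives have a fitted effect of over 70% in size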
# Details: LYMP1-003 lymphoblastoid cells, dead-cell protease fluorescence; series mostly up to 92.2 µM; cytotoxicity (dead cells): at the top concentration
# From the text: NIH Chemical Genomics Center [NCGC]
# NIH Molecular Libraries Screening Centers Network [MLSCN]
# National Institutes of Environmental Health Sciences [NIEHS]
# National Toxicology Program [NTP]
# We have developed a 1536-well cell-based assay for quantitative high throughput screening (qHTS) against a number of cell lines to determine in vitro cytotoxicity of small molecules. This particular assay uses a human lymphoblastoid cell line (LYMP1-003) purchased from Coriell Institute.
# NCGC Assay Protocol Summary:
# The MultiTox-Fluor Cytotoxicity Assay (Promega) is a homogeneous method to simultaneously measure the relative number of live and dead cells in culture by detecting changes in cell membrane integrity. There are two fluorogenic peptide substrates in the assay reagent. Viable cells are determined when the cell-permeant substrate (GF-AFC) enters the cell and is cleaved by protease from live cells resulting in liberated fluorophore. This live-cell protease activity restricted to viable cells is proportional to cell number. The dead cells are determined by using fluorogenic cell-impermeant peptide substrate (bis-AAF-R110) which cleaved by dead cell proteases leaking from damaged cell membrane.
# Using the MultiTox-Fluor Cytotoxicity Assay, the relative number of dead cells was measured in the lymphoblastoid cell line with complete culture medium following compound treatment for 16 hours. The assay was performed in opaque black Kalypsys 1536-well plates. In the screen, tetraoctylammonium bromide was used as positive control. Library compounds were measured for their ability to cause acute toxicity in the cell line, as reflected by an increase in dead cell protease activity, in a concentration-dependent manner. Data were normalized to the controls for basal activity (DMSO only) and 100% stimulation (15 uM tetraoctylammonium bromide). AC50 values were determined from concentration-response data modeled with the standard Hill equation.
# qHTS protocol for MultiTox-Fluor Cytotoxicity assay
# [Step] [Parameter] [Value] [Description]
# 1. Reagent; 5 uL; 2500 lymphoblastoid cells/well
# 2. Time; 5 hr; 37 C incubation
# 4. Controls; 23 nL; Tetraoctylammonium bromide 6.4pM to 92 uM
# 5. Time; 16 hr; 37 C incubation
# 6. Reagent; 5 uL; MuliTox-Fluor Assay reagent
# 7. Time; 60 min; Room Temperature
# 8. Detection; dead-cell fluorescence (Ex/Em=485/520); EnVision plate reader
# Keywords: cytotoxicity, lymphoblastoid cell line, fluorescence, NTPHTS, NTPHTS_NCGC, NIEHS, EPA, DSSTox, MLSMR, MLSCN, NIH Roadmap, qHTS, NCGC
row,Structure (SMILES),cytotoxicity (dead cells)
1,O=C(Cl)c1ccccc1[N+](=O)[O-],-6.76% (inactive)
2,CCN(Cc1ccccc1)c1ccccc1,5.83% (inactive)
3,CCOC(C)(C)C,-8.25% (inactive)
4,C1CCC2OC2C1 (stereo not given),-1.2% (inactive)
5,Cc1cccc2ccccc12,-5.68% (inactive)
6,CCc1ccccc1O,-11.2% (inactive)
7,C=CCCCCCCC=C,-11.3% (inactive)
8,O=C(Cl)c1cccc([N+](=O)[O-])c1,1.74% (inactive)
9,OC/C(Br)=C(\Br)CO,-8.88% (inactive)
10,CC(C)(O)C(=O)O,-4.87% (inactive)
11,CC(=O)OCc1ccco1,-2.72% (inactive)
12,CC/C(C)=N/O,-20.6% (inactive)
13,Nc1ccc([N+](=O)[O-])c(N)c1,6.35% (inactive)
14,Nc1cccc([N+](=O)[O-])c1,-2% (inactive)
15,Nc1c(Cl)cc(Cl)cc1Cl,-9.47% (inactive)
16,Nc1cccc(O)c1,-17.4% (inactive)
17,NC(=O)CCCCC(N)=O,-1.04% (inactive)
18,CC(=O)OCCC(C)C,-12.7% (inactive)
19,CCC(C)=O,2.76% (inactive)
20,CCCCCCCCCCCCC1CO1 (stereo not given),-3.13% (inactive)

row,Structure (SMILES),cytotoxicity (dead cells)
1,CCOCCO,-2.65% (inactive)
2,O=C(Cl)c1c(Cl)cccc1Cl,-5.61% (inactive)
3,O=C(O)CNC(=O)c1ccc(CO)o1,-7.07% (inactive)
4,C=CCn1c(=O)n(CC=C)c(=O)n(CC=C)c1=O,3.48% (inactive)
5,COC(=O)c1ccccc1,-18.2% (inactive)
6,CCC(C)(C)C,-9.28% (inactive)
7,Nc1ccc(F)cc1F,-5.54% (inactive)
8,CC(C)CO,-7.4% (inactive)
9,CC(=O)OC(C)C,-1.63% (inactive)
10,O=C(O)CN(CC(=O)O)CC(=O)O,3.18% (inactive)
11,O=Cc1ccc(Cl)cc1,-0.917% (inactive)
12,CCOCCOCC,-0.895% (inactive)
13,COC(=O)CCCC(=O)OC,-11.7% (inactive)
14,NC=O,-0.559% (inactive)
15,Cc1ccc(C)c([N+](=O)[O-])c1,-0.639% (inactive)
16,CSc1ccc(C=O)cc1,-3.94% (inactive)
17,Nc1cccc(S(=O)(=O)O)c1,14.3% (inactive)
18,Nc1ccc(Cl)cc1[N+](=O)[O-],-10.9% (inactive)
19,O=C1OC(=O)c2cc([N+](=O)[O-])ccc21,0.0608% (inactive)
20,CCOC(=O)C(C)C(C)=O (stereo not given),-3.73% (inactive)
